Experimental data taken from PubChem BioAssay AID1159580 (chemical genetic matrix, 2015).
In all, about 5,500 compounds went through this assay and about 2,000 (36%) were called active. About 18% were inconclusive and are not listed. Rule as the data show it: active = normalized growth mostly below about 0.91 (no sharp cut-off); inconclusive = no clear call, values can overlap the other calls; inactive = mostly above about 0.92. Some of the results follow.

Assay: chemical genetic growth profiling, strain panel (AID 1159580);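 also: tested at 20 µM; growth read once vehicle control cultures reached saturation at 30 °C; 1 = growth at the plate median or of vehicle wells; lower values mean less growth of the strain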
Conditions: growth OD

Measured: normalized growth

CN1C2CC3C[C@H]1C(O3)C2O (some centres undefined)
inactive: S. cerevisiae deletion strains, locus YAL021C, strain ccr4, hits give low values 1.01 | S. cerevisiae deletion strains, locus YAL026C, strain drs2, hits give low values 1.02 | S. cerevisiae deletion strains, locus YAL030W, strain snc1, hits give low values 0.982 | S. cerevisiae deletion strains, locus YBL061C, strain skt5, hits give low values 1.02 | S. cerevisiae deletion strains, locus YBR009C, strain hhf1, hits give low values 1.03 | S. cerevisiae deletion strains, locus YBR021W, strain FUR4, hits give low values 0.99 | S. cerevisiae deletion strains, locus YBR023C, strain chs3, hits give low values 1.02 | S. cerevisiae deletion strains, locus YBR171W, strain sec66, hits give low values 1.03 | S. cerevisiae deletion strains, locus YBR229C, strain ROT2, hits give low values 1.01 | S. cerevisiae deletion strains, locus YBR231C, strain swc5, hits give low values 1.01 | S. cerevisiae deletion strains, locus YBR279W, strain paf1, hits give low values 1.01 | S. cerevisiae deletion strains, locus YCL011C, strain gbp2, hits give low values 1.02 | S. cerevisiae deletion strains, locus YCL016C, strain dcc1, hits give low values 1.02 | S. cerevisiae deletion strains, locus YCL029C, strain bik1, hits give low values 1.04 | S. cerevisiae deletion strains, locus YCL061C, strain MRC1, hits give low values 1.01 | S. cerevisiae deletion strains, locus YCL069W, strain vba3, hits give low values 1.01 | S. cerevisiae deletion strains, locus YCR088W, strain abp1, hits give low values 1.02 | S. cerevisiae deletion strains, locus YDL005C, strain med2, hits give low values 1.02 | S. cerevisiae deletion strains, locus YDL035C, strain GPR1, hits give low values 1.02 | S. cerevisiae deletion strains, locus YDL040C, strain nat1, hits give low values 0.997 | S. cerevisiae deletion strains, locus YDL074C, strain BRE1, hits give low values 1.04 | S. cerevisiae deletion strains, locus YDL101C, strain DUN1, hits give low values 1.01 | S. cerevisiae deletion strains, locus YDL185W, strain tfp1, hits give low values 1.04 | S. cerevisiae deletion strains, locus YDL192W, strain arf1, hits give low values 1.04 | S. cerevisiae deletion strains, locus YDR001C, strain nth1, hits give low values 1.02 | S. cerevisiae deletion strains, locus YDR069C, strain doa4, hits give low values 0.971 | S. cerevisiae deletion strains, locus YDR101C, strain arx1, hits give low values 1.03 | S. cerevisiae deletion strains, locus YDR137W, strain rgp1, hits give low values 1.02 | S. cerevisiae deletion strains, locus YDR159W, strain sac3, hits give low values 0.964 | S. cerevisiae deletion strains, locus YDR162C, strain NBP2, hits give low values 1.01 | S. cerevisiae deletion strains, locus YDR195W, strain ref2 0.995 | S. cerevisiae deletion strains, locus YDR297W, strain sur2, hits give low values 0.958 | S. cerevisiae deletion strains, locus YDR318W, strain mcm21, hits give low values 1.03 | S. cerevisiae deletion strains, locus YDR334W, strain swr1, hits give low values 1.02 | S. cerevisiae deletion strains, locus YDR335W, strain msn5, hits give low values 0.982 | S. cerevisiae deletion strains, locus YDR388W, hits give low values 1.03 | S. cerevisiae deletion strains, locus YDR392W, strain spt3, hits give low values 0.985 | S. cerevisiae deletion strains, locus YDR502C, strain sam2, hits give low values 1.02 | S. cerevisiae deletion strains, locus YEL003W, strain gim4, hits give low values 1.02 | S. cerevisiae deletion strains, locus YEL037C, strain rad23, hits give low values 1.02 | S. cerevisiae deletion strains, locus YEL061C, strain CIN8 (second series), hits give low values 1.03 | S. cerevisiae deletion strains, locus YEL061C, strain CIN8, hits give low values 1.01 | S. cerevisiae deletion strains, locus YER015W, strain faa2, hits give low values 1.01 | S. cerevisiae deletion strains, locus YER016W, strain bim1, hits give low values 1.01 | S. cerevisiae deletion strains, locus YER110C, hits give low values 1.04 | S. cerevisiae deletion strains, locus YER111C, strain swi4, hits give low values 1.02 | S. cerevisiae deletion strains, locus YER155C, strain BEM2 (second series), hits give low values 0.994 | S. cerevisiae deletion strains, locus YER155C, strain BEM2, hits give low values 1 | S. cerevisiae deletion strains, locus YER167W, strain BCK2, hits give low values 1.01 | S. cerevisiae deletion strains, locus YFR010W, strain ubp6, hits give low values 1.03 | S. cerevisiae deletion strains, locus YGL078C, strain dbp3, hits give low values 1.02 | S. cerevisiae deletion strains, locus YGL086W, strain mad1, hits give low values 1 | S. cerevisiae deletion strains, locus YGL167C, strain pmr1, hits give low values 1.02 | S. cerevisiae deletion strains, locus YGL173C, strain kem1, hits give low values 1.02 | S. cerevisiae deletion strains, locus YGL227W, strain vid30, hits give low values 1.01 | S. cerevisiae deletion strains, locus YGL240W, strain doc1, hits give low values 0.972 | S. cerevisiae deletion strains, locus YGL248W, strain PDE1, hits give low values 1.01 | S. cerevisiae deletion strains, locus YGL253W, strain hxk2, hits give low values 1.01 | S. cerevisiae deletion strains, locus YGR078C, strain PAC10, hits give low values 1.02 | S. cerevisiae deletion strains, locus YGR135W, strain pre9, hits give low values 1.02 | S. cerevisiae deletion strains, locus YGR252W, strain gcn5, hits give low values 1.02 | S. cerevisiae deletion strains, locus YHR013C, strain ard1, hits give low values 1.01 | S. cerevisiae deletion strains, locus YHR027C, strain rpn1, hits give low values 1 | S. cerevisiae deletion strains, locus YHR030C, strain SLT2, hits give low values 1.01 | S. cerevisiae deletion strains, locus YHR079C, strain IRE1 (second series), hits give low values 1.03 | S. cerevisiae deletion strains, locus YHR094C, strain hxt1, hits give low values 1.03 | S. cerevisiae deletion strains, locus YHR129C, strain ARP1, hits give low values 1 | S. cerevisiae deletion strains, locus YHR142W, strain chs7, hits give low values 1.04 | S. cerevisiae deletion strains, locus YHR200W, strain rpn10, hits give low values 1.02 | S. cerevisiae deletion strains, locus YIL066C, strain RNR3, hits give low values 1.01 | S. cerevisiae deletion strains, locus YIL073C, strain SPO22, hits give low values 1.08 | S. cerevisiae deletion strains, locus YIL125W, strain kgd1, hits give low values 1.02 | S. cerevisiae deletion strains, locus YIR030C, strain dcg1, hits give low values 1.03 | S. cerevisiae deletion strains, locus YJL092W, strain hpr5, hits give low values 1.02 | S. cerevisiae deletion strains, locus YJL095W, strain BCK1 (second series), hits give low values 0.985 | S. cerevisiae deletion strains, locus YJL095W, strain BCK1, hits give low values 1.01 | S. cerevisiae deletion strains, locus YJL115W, strain asf1, hits give low values 1.03 | S. cerevisiae deletion strains, locus YJL129C, strain trk1, hits give low values 1.04 | S. cerevisiae deletion strains, locus YJL134W, strain LCB3, hits give low values 1.01 | S. cerevisiae deletion strains, locus YJL154C, strain vps35, hits give low values 1.01 | S. cerevisiae deletion strains, locus YJL164C, strain tpk1, hits give low values 0.999 | S. cerevisiae deletion strains, locus YJL166W, strain qcr8, hits give low values 0.996 | S. cerevisiae deletion strains, locus YJL168C, strain set2, hits give low values 1.02 | S. cerevisiae deletion strains, locus YJL187C, strain SWE1 (second series), hits give low values 1.01 | S. cerevisiae deletion strains, locus YJL187C, strain SWE1, hits give low values 0.969 | S. cerevisiae deletion strains, locus YJR043C, strain POL32, hits give low values 0.999 | S. cerevisiae deletion strains, locus YJR075W, strain HOC1, hits give low values 1.01 | S. cerevisiae deletion strains, locus YKL009W, strain mrt4, hits give low values 1.02 | S. cerevisiae deletion strains, locus YKL068W, hits give low values 1.03 | S. cerevisiae deletion strains, locus YKL085W, strain MDH1 (second series), hits give low values 1.01 | S. cerevisiae deletion strains, locus YKL085W, strain MDH1, hits give low values 1.01 | S. cerevisiae deletion strains, locus YKL160W, strain elf1, hits give low values 1 | S. cerevisiae deletion strains, locus YKL190W, strain CNB1, hits give low values 1.01 | S. cerevisiae deletion strains, locus YKR001C, strain vps1, hits give low values 1.03 | S. cerevisiae deletion strains, locus YKR026C, strain gcn3, hits give low values 1.01 | S. cerevisiae deletion strains, locus YKR091W, strain srl3, hits give low values 1.01 | S. cerevisiae deletion strains, locus YLL001W, strain dnm1, hits give low values 1.03 | S. cerevisiae deletion strains, locus YLL026W, hits give low values 1.01 | S. cerevisiae deletion strains, locus YLL041C, strain sdh2, hits give low values 0.997 | S. cerevisiae deletion strains, locus YLR027C, strain aat2, hits give low values 0.975 | S. cerevisiae deletion strains, locus YLR039C, strain RIC1, hits give low values 1.07 | S. cerevisiae deletion strains, locus YLR058C, strain SHM2, hits give low values 1.01 | S. cerevisiae deletion strains, locus YLR102C, strain apc9, hits give low values 1.04 | S. cerevisiae deletion strains, locus YLR221C, strain rsa3, hits give low values 1.01 | S. cerevisiae deletion strains, locus YLR258W, strain gsy2, hits give low values 0.983 | S. cerevisiae deletion strains, locus YLR262C, strain YPT6 (second series), hits give low values 1.05 | S. cerevisiae deletion strains, locus YLR262C, strain YPT6, hits give low values 1.08 | S. cerevisiae deletion strains, locus YLR268W, strain sec22, hits give low values 1.03 | S. cerevisiae deletion strains, locus YLR320W, strain mms22, hits give low values 1.02 | S. cerevisiae deletion strains, locus YLR330W, strain CHS5, hits give low values 1.01 | S. cerevisiae deletion strains, locus YLR342W, strain FKS1 (second series), hits give low values 1 | S. cerevisiae deletion strains, locus YLR342W, strain FKS1, hits give low values 1.01 | S. cerevisiae deletion strains, locus YLR357W, strain rsc2, hits give low values 1.03 | S. cerevisiae deletion strains, locus YLR370C, strain arc18, hits give low values 0.979 | S. cerevisiae deletion strains, locus YLR371W, strain rom2, hits give low values 1.02 | S. cerevisiae deletion strains, locus YLR384C, strain iki3, hits give low values 1 | S. cerevisiae deletion strains, locus YLR418C, strain cdc73, hits give low values 1.03 | S. cerevisiae deletion strains, locus YML016C, strain PPZ1, hits give low values 1.02 | S. cerevisiae deletion strains, locus YML032C, strain rad52, hits give low values 1.02 | S. cerevisiae deletion strains, locus YML120C, strain ndi1, hits give low values 1.03 | S. cerevisiae deletion strains, locus YML124C, strain tub3, hits give low values 1.03 | S. cerevisiae deletion strains, locus YMR058W, strain fet3, hits give low values 1.02 | S. cerevisiae deletion strains, locus YMR078C, strain ctf18, hits give low values 1.03 | S. cerevisiae deletion strains, locus YMR125W, strain sto1, hits give low values 1.01 | S. cerevisiae deletion strains, locus YMR129W, hits give low values 0.986 | S. cerevisiae deletion strains, locus YMR205C, strain PFK2, hits give low values 0.974 | S. cerevisiae deletion strains, locus YMR223W, strain ubp8, hits give low values 1.03 | S. cerevisiae deletion strains, locus YMR231W, strain pep5, hits give low values 0.988 | S. cerevisiae deletion strains, locus YMR307W, strain GAS1, hits give low values 0.99 | S. cerevisiae deletion strains, locus YNL067W, strain RPL9B, hits give low values 1 | S. cerevisiae deletion strains, locus YNL071W, strain lat1, hits give low values 1.02 | S. cerevisiae deletion strains, locus YNL153C, strain GIM3, hits give low values 1.01 | S. cerevisiae deletion strains, locus YNL209W, strain ssb2, hits give low values 1.01 | S. cerevisiae deletion strains, locus YNL233W, strain BNI4, hits give low values 1.01 | S. cerevisiae deletion strains, locus YNL248C, strain rpa49, hits give low values 1.02 | S. cerevisiae deletion strains, locus YNL250W, strain rad50, hits give low values 1.03 | S. cerevisiae deletion strains, locus YNL271C, strain bni1, hits give low values 1.03 | S. cerevisiae deletion strains, locus YNL298W, strain CLA4, hits give low values 1.02 | S. cerevisiae deletion strains, locus YNL307C, strain MCK1, hits give low values 1.05 | S. cerevisiae deletion strains, locus YNL322C, strain KRE1 (second series), hits give low values 1.02 | S. cerevisiae deletion strains, locus YNR049C, strain mso1, hits give low values 0.982 | S. cerevisiae deletion strains, locus YNR052C, strain pop2, hits give low values 1.01 | S. cerevisiae deletion strains, locus YOL012C, strain htz1 1.37 | S. cerevisiae deletion strains, locus YOL147C, strain pex11, hits give low values 1.03 | S. cerevisiae deletion strains, locus YOR001W, strain rrp6, hits give low values 0.987 | S. cerevisiae deletion strains, locus YOR061W, strain CKA2, hits give low values 1.02 | S. cerevisiae deletion strains, locus YOR069W, strain VPS5, hits give low values 1.01 | S. cerevisiae deletion strains, locus YOR070C, strain gyp1, hits give low values 1.01 | S. cerevisiae deletion strains, locus YOR080W, strain dia2, hits give low values 1.02 | S. cerevisiae deletion strains, locus YOR083W, strain WHI5, hits give low values 1 | S. cerevisiae deletion strains, locus YOR106W, strain vam3, hits give low values 1.03 | S. cerevisiae deletion strains, locus YOR136W, strain idh2, hits give low values 1.03 | S. cerevisiae deletion strains, locus YOR144C, strain elg1, hits give low values 1.03 | S. cerevisiae deletion strains, locus YOR184W, strain ser1, hits give low values 1.04 | S. cerevisiae deletion strains, locus YOR265W, strain rbl2, hits give low values 1.01 | S. cerevisiae deletion strains, locus YOR270C, strain vph1, hits give low values 1.04 | S. cerevisiae deletion strains, locus YOR290C, strain snf2, hits give low values 0.99 | S. cerevisiae deletion strains, locus YOR316C, strain cot1, hits give low values 1.04 | S. cerevisiae deletion strains, locus YPL051W, strain arl3, hits give low values 1.01 | S. cerevisiae deletion strains, locus YPL078C, strain atp4, hits give low values 1.02 | S. cerevisiae deletion strains, locus YPL106C, strain sse1, hits give low values 0.995 | S. cerevisiae deletion strains, locus YPL240C, strain hsp82, hits give low values 0.997 | S. cerevisiae deletion strains, locus YPL241C, strain CIN2, hits give low values 1.01 | S. cerevisiae deletion strains, locus YPR119W, strain clb2, hits give low values 1.03 | S. cerevisiae deletion strains, locus YPR141C, strain kar3, hits give low values 1.04 | S. cerevisiae deletion strains, locus YPR163C, strain tif3, hits give low values 1.04 | S. cerevisiae deletion strains, locus YPR167C, strain met16, hits give low values 1.02 | S. cerevisiae deletion strains, strain wtn01, hits give low values 1.04 | S. cerevisiae strains, strain wild type, hits give low values 1.02
